# Sampled rows, rich in hits. Any-hit rate of the full collection: about 5.2%.
# PLK1 PBD inh: blocks phosphopeptide binding to human PLK1 polo-box domain; P53350; Plk1 PBD binding of FITC phosphopeptide, fluorescence polarization; Potency, µM, for inactives: max response, negative = inhibition, usual class: inhibitors; actives 2.8% (n = 360,000); AID 720504; note: series mostly up to about 57 µM; nearly all actives have a fitted effect of over 65% in size
# Target sequence (P53350 whole entry, looked up, the tested form may be a part): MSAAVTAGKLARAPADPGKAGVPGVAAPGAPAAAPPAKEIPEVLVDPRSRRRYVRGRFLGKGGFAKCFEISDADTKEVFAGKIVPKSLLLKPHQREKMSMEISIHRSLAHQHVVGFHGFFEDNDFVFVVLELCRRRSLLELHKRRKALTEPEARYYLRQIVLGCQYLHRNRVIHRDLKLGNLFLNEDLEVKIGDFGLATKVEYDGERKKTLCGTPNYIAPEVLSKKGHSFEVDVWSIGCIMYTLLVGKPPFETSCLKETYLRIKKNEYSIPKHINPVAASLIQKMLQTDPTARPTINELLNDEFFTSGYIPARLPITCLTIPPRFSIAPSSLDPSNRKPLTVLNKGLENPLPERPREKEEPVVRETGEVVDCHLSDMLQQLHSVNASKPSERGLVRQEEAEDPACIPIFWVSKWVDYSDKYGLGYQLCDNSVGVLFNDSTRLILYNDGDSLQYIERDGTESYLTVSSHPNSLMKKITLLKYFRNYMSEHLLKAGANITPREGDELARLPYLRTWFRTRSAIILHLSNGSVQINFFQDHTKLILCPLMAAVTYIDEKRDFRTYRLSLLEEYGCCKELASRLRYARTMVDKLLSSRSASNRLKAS
# TrxR1 substrate: rat thioredoxin reductase 1 substrate activity. purified TrxR1 substrate turnover, NADPH consumption readout. actives 0.01% (n = 390,000). Potency, µM (titrated, usually from 114 µM), inactives show at the top dose activity change, negative = substrate turnover; note: nearly all actives have a fitted effect of over 50% in size
#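 Rat TrxR1, dispensed at 90 nM, was prereduced with 400 uM NADPH (final) for 5 min at ~22 deg C, then incubated with compound 15 min before 400 uM selenite. A first-read NADPH fluorescence drop versus no-compound background flagged substrates.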
# Sfp inh: Sfp phosphopantetheinyl transferase inhibition | Q9F4F7 | Biochemical Sfp PPTase activity, qHTS | Potency, µM, without a hit: largest response in the series, negative = inhibition, usual class: inhibitors | actives 3.5% (n = 310,000) | AID 1490;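 note: the enzyme is Sfp with the accession as filed and its product quenches rhodamine fluorescence; 0% = enzyme reaction without inhibitor and -100% = no enzyme wells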
#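 Buffer: 50 mM Hepes-Na pH 7.6, 10 mM MgCl2, 0.01% Nonidet P-40, 0.01% BSA. Enzyme 15 nM, pre-exposed to compound 15 min; substrates then added and fluorescence change tracked over 30 min.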
# VDR inhibitor: vitamin D3 receptor (human) inhibition; P11473; VDR-SRC2-3 peptide fluorescence polarization, 2 h; Potency, µM, inactives show max response, negative = inhibition, usual class: inhibitors; actives 0.93% (n = 400,000); AID 504847
#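 After 23 nl compound addition and a short centrifugation, plates sat for 2 hours at ambient temperature; polarization of fluorescence then indicated loss of VDR binding to peptide SRC2-3.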
# IDH1 R132H inh: inhibitors of human mutant IDH1 R132H; O75874; Potency, µM (series often up to 76.6 µM), for inactives: at the top dose activity change, negative = inhibition, most hits filed as inhibitors; actives 0.093% (n = 390,000); IDH1-R132H enzyme, NADPH consumption, diaphorase/resazurin fluorescence; AID 602179; note: nearly all actives have a fitted effect of over 65% in size
#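 IDH1-R132H (0.5 ug/mL) preincubated 30 min with compound, then NADPH (0.016 mM) and alpha-KG (2 mM) added; 80 min at RT, pH 7.5. Remaining NADPH coupled via diaphorase/resazurin to fluorescence (540/590 nm); concentration-response curves normalized to no-enzyme control.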
# rTrxR1 inhibitor: rat TrxR1 inhibition. O89049. recombinant rTrxR1, NADPH fluorescence consumption, selenite substrate. Potency, µM (titrated, usually from 114 µM), for inactives: top-dose activity change, negative = inhibition, hits mostly inhibitors. actives 1% (n = 390,000). AID 588453; note: nearly all actives have a fitted effect of over 65% in size
#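 Rat TrxR1 (90 nM in the dispensed reagent) was pre-reduced with 400 uM NADPH for 5 min at room temperature, then incubated with compound for 15 min. After 400 uM selenite was added, NADPH fluorescence (Ex 340/Em 450 nm) was followed for 8 min.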
# * hit, by the source's call; ? = inconclusive; . = no result shown; ! = repeats disagree; [ ] = another dose, or the depositor's remark. Calls come from the whole dose curve; as a rule, active = well fitted curve in the direction sought with a large enough effect; inconclusive = small, poorly fitted or top-dose-only effect, or another doubt; inactive = no such curve, though single readings can be large; an effect the other way counts as inactive or inconclusive. Unless noted, % is set by controls: 0 for no effect and ±100 for the full control effect; potency is the fitted concentration of half-maximal effect.
SMILES,PLK1 PBD inh,TrxR1 substrate,Sfp inh,VDR inhibitor,IDH1 R132H inh,rTrxR1 inhibitor
CC(=O)N1c2ccccc2CC1C(=O)N1CCN(c2cccc(C)c2C)CC1 (configuration not stated),.,2%[57.1 µM],.,1%,-10%,7%[57.1 µM]
Cc1oc(C(=O)O)cc1CSCc1cc(C(=O)O)c(C)o1,?,-9%,20µM*,-11%,0%,-16%
CCCC(=O)Nc1c(C)n[nH]c1C,27µM*,1%,9%,-16%,-2%,20%
CC(C(=O)c1ccccc1)[n+]1cccc(Cl)c1 (configuration not stated),.,11%[0.0914 µM],.,.,.,-10%
CC(=O)Cn1c(CN2CCN(C(=O)c3ccco3)CC2)nc2c1c(=O)n(C)c(=O)n2C,-17%,-1%,1%,15%,-5%,12%
Cc1cccc(C(=O)NC(=S)Nc2ccc(S(=O)(=O)N(C)c3ccccc3)cc2)c1,-15%,10%[57.1 µM],-1%,15%,0%,13%[57.1 µM]
COc1ccccc1CC(=O)NC1CCC(C)CC1 (configuration not stated),-22%,0%,-8%,0%,-23%,24%
S=C(c1ccc(-c2ccc(Br)cc2)o1)N1CCOCC1,?,6%[57.1 µM],35µM*,?,12%,13%[57.1 µM]
COCCN(CCOC)Cc1c(O)ccc2c1O/C(=C\c1ccco1)C2=O,?,-26%,40µM*,-9%,-1%,79µM*
O=C(CSc1nccn1Cc1ccccc1)Nc1ccc2c(c1)OCCO2,.,3%[57.1 µM],.,5%,-16%,18%[57.1 µM]
COc1ccc(NC(=O)CSc2nc(-c3ccco3)cc(C(F)(F)F)n2)cc1OC,.,4%,.,-6%,-8%,17%
N#C/C(=C/c1ccc(N2CCOCC2)o1)c1nc2ccccc2[nH]1,101%,5%[57.1 µM],20µM*,-23%,5%,-20%[57.1 µM]
O=C(CCCN1C(=O)/C(=C/c2ccccc2Cl)SC1=S)NCCCN1CCOCC1,-25%,-14%,-6%,-4%,4%,-23%
Cc1ccc(-c2nc3nc(C)cc(N4CCN(c5cccc(C)c5)C(C)C4)n3n2)cc1 (configuration not stated),.,-3%,.,-13%,-12%,1%
COc1cc(CN2CCN(c3ccccc3F)CC2)c([N+](=O)[O-])cc1OC,27µM*,2%,-58%,-16%,1%,8%
O=C(O)Cc1sc(-c2ccccc2)nc1-c1ccc(Cl)cc1,-5%,.,.,.,1%,.
COc1ccc2c(c1)CC/C(=C\c1ccc(OC)c(Cn3nc(C)cc3C)c1)C2=O,-21%,-16%,35µM*,-8%,9%,-15%
C=CCNC(=S)NNC(=O)c1ccc(OCCCC)cc1,-11%,-4%,21%,17%,-5%,-4%
COCCCn1c(SCC(=O)NC2CCCC2)nnc1-c1cccs1,-5%,-9%,-2%,14%,-6%,16%[57.1 µM]
CCCCCCN1CCN(C2CN(C3CCCCC3)S(=O)(=O)C2)CC1 (configuration not stated),-6%,.,.,.,.,.
CC(=O)c1ccc(NC(=O)CN(c2c(C)cccc2C)S(C)(=O)=O)cc1,-2%,-1%,12%,1%,4%,10%
C/C=C/COc1nc2c(c(=O)n(C)c(=O)n2C)n1C,3µM*,-1%,11%,-15%,6%,-6%
CC(=O)OC1CC[C@]2(C)C(CC(OC(C)=O)[C@]3(C)C2CC[C@@]2(C)C(c4ccoc4)OC(=O)C4O[C@]432)C1(C)C (some centres not stated),.,.,11%,?,.,.
Cc1ccccc1N(CC(=O)NCC1CCCO1)C(=O)CNS(=O)(=O)c1ccc(F)cc1 (configuration not stated),-10%,4%[57.1 µM],16%,-23%,-2%,5%[57.1 µM]
COc1ccc(N2CCN(S(=O)(=O)c3ccc(F)c(C(=O)Nc4ccccc4Cl)c3)CC2)cc1,.,2%[57.1 µM],.,1%,-2%,22%[57.1 µM]
SMILES,PLK1 PBD inh,TrxR1 substrate,Sfp inh,VDR inhibitor,IDH1 R132H inh,rTrxR1 inhibitor
C/C(=N/Nc1ccc(C(=O)O)cc1)c1ccc(O)c(O)c1O,-19%,?,40µM*,5%,15%,-32%
O=C(COC(=O)CNC(=O)c1ccccc1F)NC12CC3CC(CC(C3)C1)C2,-6%,-1%,.,-4%,-1%,4%
CCN1CCCC1Cn1c(-c2ccccc2)nc2c(N(CCOC)CCOC)nc(C)nc21 (configuration not stated),.,.,19%,.,.,.
CN(Cc1ccc(-n2cccn2)cc1)C(=O)c1cnn2c1NC(c1ccco1)CC2C(F)(F)F (configuration not stated),-10%,-10%,20µM*,-20%,0%,-25%
CCCC(=O)N(c1ccc2oc3c(c2c1)CCCC3)S(=O)(=O)c1ccc(CC)cc1,.,7%,.,11%,-6%,26%
CSc1nnc(C(C)(C)C)c(=O)n1/N=C/c1ccc(Cl)cc1,1%,2%[57.1 µM],17%,9%,9%,22%[57.1 µM]
CN(C)Cc1ccccc1-c1cc(-n2ccnc2)ncn1,.,.,50µM*,-27%,.,.
COc1ccc(C2C=C(c3ccc(Br)s3)Nc3ncnn32)cc1OC (configuration not stated),.,.,56µM*,.,.,.
CCOC(=O)C1(C)NC(c2cccs2)C2C(=O)N(c3ccc(OC)cc3)C(=O)C21 (configuration not stated),3.4µM*,3%[57.1 µM],15%,32µM*,6%,30%[57.1 µM]
Cc1oc2cc(O)ccc2c(=O)c1-c1cnn(-c2ccccc2)c1,-7%,17%[57.1 µM],7%,1%,1%,11%[57.1 µM]
Cc1cc([N+](=O)[O-])nn1CC(=O)Nc1sc2c(c1C(N)=O)CCCC2,-27%,0%[57.1 µM],-15%,3%,1%,10%[57.1 µM]
CCOC(=O)c1c(NS(=O)(=O)Cc2ccccc2)sc2c1CCCC2,?,0%,-11%,7%,6%,-19%
CCOCC(=O)Nc1nc2ccccc2s1,-12%,11%[57.1 µM],50µM*,23%,2%,-25%[57.1 µM]
COC(=O)CN1C(=S)N(c2ccc(Cl)cc2)C(=O)C1CC(=O)Nc1ccc(Cl)cc1 (configuration not stated),-4%,3%,79µM*,-6%,2%,14%
O=C(O)c1ccccc1SC1CC(=O)N(c2ccccc2)C1=O (configuration not stated),-11%,-14%,79µM*,-4%,6%,?
CC(=O)Nc1ccc(OS(=O)(=O)O)cc1,.,.,4%,-6%,.,.
COC(=O)c1ccc2nc(NC(=O)CN3C(=O)CCC3=O)sc2c1,12µM*,2%[57.1 µM],28µM*,-1%,0%,1%[57.1 µM]
CCc1nnc2c3ccccc3nc(Nc3ccc(C(C)=O)cc3)n12,.,-5%,.,15%,22%,-4%
N#CC1=C2Nc3ccccc3N2C(=O)NC1(c1ccccc1)C(F)(F)F (configuration not stated),24µM*,12%[57.1 µM],9%,-24%,5%,5%[57.1 µM]
